Test systems include BLK; BMPR1A; BMPR1B; BMPR2; BMX; BRAF; BRSK1; BRSK2; BTK; BUB1; CAMK1B; CAMK1D; CAMK1G; CAMK1; CAMK2A; CAMK2B; CAMK2D; CAMK2G.
Common to all, as to settings: concentration: 1 μM, replicates: in singlicate; n = 1
A further assay concerns T1, BIKE.
T1 construct: gene BMP2K

The subject of the next assay is T2, BRK.
T2 construct: gene PTK6
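Also: KINOMEscan kinase panel screen.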

For the compound `O=C(Nc1n[nH]c2nc(-c3ccco3)c(Br)cc12)C1CCN(Cc2ccccc2)C1.O=C(O)[C@H](O)[C@@H](O)C(=O)O` (stereo not shown) [SB-742034], the “%Inh” value with BIKE was 0%; with BLK it was 0%; in the assay on BMPR1A, 32%; with BMPR1B, 10%; with BMPR2, 16%; in the assay on BMX, 0%. Besides, the “%Inh” value in the assay on BRAF is reported as 0%; with BRK, 9%; with BRSK1 it was 18%; in the assay on BRSK2 it was 37%; with BTK, 0%; with BUB1 it was 0%. Also, the “%Inh” value is reported as 0% in the assay with CAMK1B; 22% with CAMK1D; 10% in the assay on CAMK1G; 29% in the assay on CAMK1; 30% in the assay with CAMK2A; 20% in the assay on CAMK2B. Moreover, the “%Inh” value in the assay with CAMK2D worked out at 7%; in the assay on CAMK2G, 17%.
With `Nc1cccc(-c2ccc3c(N)n[nH]c3c2)n1` [GSK2192730], the “%Inh” value amounted to 74% in the assay on BIKE; 0% in the assay on BLK; 2% in the assay on BMPR1A; 16% in the assay with BMPR1B; 0% with BMPR2; 1% in the assay on BMX. For the same compound, the “%Inh” value in the assay on BRAF turned out to be 0%; with BRK, 0%; with BRSK1, 55%; in the assay with BRSK2, 37%; in the assay with BTK, 0%; in the assay on BUB1, 0%. Besides, the “%Inh” value in the assay with CAMK1B stood at 0%; with CAMK1D, 30%; in the assay on CAMK1G it was 9%; in the assay with CAMK1, 29%; in the assay on CAMK2A, 0%; with CAMK2B it was 0%. In addition, the results for the “%Inh” value in the assay on CAMK2D and in the assay with CAMK2G were 20% and 31%, respectively.
Take `O=c1cc(N2CCOCC2)nc2n(Cc3cccc(Cl)c3Cl)c3ccccc3n12` [GSK2299009]: the “%Inh” value turned out to be 38% with BIKE; 50% in the assay on BLK; 2% in the assay with BMPR1A; 0% in the assay on BMPR1B; 0% in the assay with BMPR2; 1% in the assay on BMX. The “%Inh” value with BRAF was 0%; in the assay with BRK, 17%; in the assay with BRSK1, 8%; with BRSK2, 22%; with BTK, 0%; with BUB1, 0%. Besides, the “%Inh” value worked out at 34% in the assay with CAMK1B; 36% in the assay with CAMK1D; 13% in the assay on CAMK1G; 43% in the assay with CAMK1; 0% with CAMK2A; 0% in the assay with CAMK2B. The “%Inh” value in the assay with CAMK2D amounted to 21%; in the assay on CAMK2G, 33%.
Regarding `CS(=O)(=O)CCNCc1nc(-c2ccc3ncnc(Nc4ccc5c(cnn5Cc5ccccc5)c4)c3c2)cs1.Cl.Cl` [GW569716], the “%Inh” value in the assay with BIKE amounted to 0%; in the assay on BLK, 38%; with BMPR1A, 0%; in the assay on BMPR1B, 0%; in the assay with BMPR2, 16%; in the assay with BMX, 2%. Besides, the “%Inh” value in the assay on BRAF is 0%; in the assay with BRK, 17%; in the assay with BRSK1, 0%; in the assay with BRSK2 it was 0%; in the assay with BTK, 20%; in the assay on BUB1, 49%. For the same compound, the “%Inh” value turned out to be 0% in the assay with CAMK1B; 9% in the assay on CAMK1D; 0% in the assay on CAMK1G; 11% with CAMK1; 0% in the assay on CAMK2A; 0% with CAMK2B. Also, the figures for the “%Inh” value in the assay with CAMK2D and in the assay on CAMK2G were 6% and 16%, respectively.
For `CC[C@@H]1CO[C@H](C(=O)Nc2ccccc2)CN1c1cc(-c2ccc3c(N)n[nH]c3c2)nc(NC)n1` [GSK2376236], the “%Inh” value in the assay on BIKE was 15%; in the assay on BLK it was 0%; in the assay on BMPR1A, 0%; with BMPR1B, 0%; in the assay with BMPR2 it was 0%; in the assay with BMX it was 41%. In addition, the “%Inh” value in the assay on BRAF was 0%; in the assay on BRK, 7%; in the assay with BRSK1 it was 0%; with BRSK2, 1%; with BTK, 0%; with BUB1, 0%. Also, the “%Inh” value in the assay on CAMK1B turned out to be 29%; in the assay with CAMK1D, 19%; in the assay with CAMK1G it was 13%; in the assay on CAMK1, 7%; in the assay on CAMK2A, 0%; in the assay on CAMK2B it was 0%. Moreover, the “%Inh” value stood at 21% with CAMK2D and 6% in the assay with CAMK2G.
As to `Cn1cnc2c(N)ncnc21` [SKF-97623], the “%Inh” value with BIKE, in the assay on BLK, in the assay with BMPR1A, in the assay on BMPR1B, in the assay with BMPR2 and in the assay on BMX was 0% throughout. Also, the “%Inh” value with BRAF was 0%; with BRK, 0%; with BRSK1, 24%; in the assay on BRSK2 it was 0%; in the assay on BTK, 0%; in the assay with BUB1, 22%. For the same compound, the “%Inh” value in the assay on CAMK1B came to 41%; with CAMK1D it was 0%; in the assay with CAMK1G it was 0%; in the assay on CAMK1, 0%; in the assay with CAMK2A, 0%; in the assay with CAMK2B it was 0%. Also, the “%Inh” value in the assay with CAMK2D and in the assay with CAMK2G was 0% throughout.
For `CNc1cc(-c2ccc3c(N)n[nH]c3c2)nc(N)n1` [GSK2224810], the “%Inh” value with BIKE is recorded as 74%; in the assay with BLK it was 0%; in the assay on BMPR1A, 16%; in the assay on BMPR1B, 78%; in the assay with BMPR2, 5%; in the assay with BMX it was 15%. The “%Inh” value with BRAF worked out at 0%; with BRK, 6%; in the assay with BRSK1, 2%; in the assay on BRSK2 it was 0%; with BTK it was 0%; in the assay with BUB1 it was 53%. In addition, the “%Inh” value with CAMK1B amounted to 8%; in the assay on CAMK1D, 23%; with CAMK1G, 0%; in the assay on CAMK1, 24%; in the assay with CAMK2A, 0%; in the assay with CAMK2B, 13%. For the same compound, the figures for the “%Inh” value with CAMK2D and in the assay on CAMK2G were 7% and 21%, respectively.
For `CNc1nc(-c2ccc3c(N)n[nH]c3c2)cc(N2C[C@@H](C(=O)NC3CCCCC3)OC[C@H]2C)n1` [GSK2375584], the “%Inh” value in the assay with BIKE turned out to be 24%; in the assay with BLK, 0%; in the assay on BMPR1A, 0%; with BMPR1B, 0%; with BMPR2, 0%; in the assay on BMX, 23%. Also, the “%Inh” value with BRAF worked out at 0%; in the assay with BRK, 14%; in the assay on BRSK1, 14%; in the assay with BRSK2, 19%; in the assay on BTK, 7%; in the assay on BUB1, 36%. Further, the “%Inh” value is reported as 0% in the assay with CAMK1B; 20% in the assay on CAMK1D; 0% in the assay with CAMK1G; 19% with CAMK1; 0% in the assay on CAMK2A; 0% in the assay with CAMK2B. Further, the “%Inh” value is given as 15% in the assay with CAMK2D and 34% in the assay on CAMK2G.
Regarding `Cc1ccc(-c2nc(Nc3ccncc3)c3ccccc3n2)s1` [GSK189015], the “%Inh” value with BIKE is listed as 37%; with BLK, 29%; in the assay on BMPR1A it was 0%; with BMPR1B it was 0%; with BMPR2, 0%; in the assay with BMX, 23%. Also, the “%Inh” value was determined as 6% in the assay on BRAF; 4% with BRK; 20% with BRSK1; 0% in the assay on BRSK2; 0% in the assay with BTK; 34% with BUB1. The “%Inh” value in the assay on CAMK1B amounted to 27%; in the assay on CAMK1D, 12%; in the assay on CAMK1G, 2%; in the assay with CAMK1, 15%; with CAMK2A, 0%; in the assay on CAMK2B it was 0%. The “%Inh” value in the assay with CAMK2D turned out to be 12%; in the assay with CAMK2G, 24%.
With `COc1cccc(C2=C(Nc3cc(Cl)c(O)c(Cl)c3)C(=O)NC2=O)c1` [SB-390767], the “%Inh” value in the assay with BIKE is listed as 21%; with BLK it was 0%; in the assay on BMPR1A it was 0%; in the assay on BMPR1B, 0%; in the assay with BMPR2, 1%; in the assay on BMX, 13%. The “%Inh” value in the assay with BRAF was determined as 0%; in the assay on BRK, 18%; in the assay with BRSK1, 7%; in the assay with BRSK2, 0%; with BTK it was 0%; in the assay on BUB1, 2%. The “%Inh” value came to 0% with CAMK1B; 16% with CAMK1D; 0% in the assay on CAMK1G; 4% in the assay on CAMK1; 0% with CAMK2A; 0% in the assay with CAMK2B. Besides, the “%Inh” value with CAMK2D and with CAMK2G was 0% each time.
Regarding `COc1ccc(Nc2nccc(NCCNC(=O)Nc3cc(C)ccc3C)n2)cc1` [GSK1379899], the “%Inh” value in the assay with BIKE is given as 28%; in the assay on BLK, 36%; in the assay with BMPR1A, 0%; in the assay with BMPR1B it was 0%; in the assay on BMPR2 it was 0%; in the assay on BMX it was 0%. The “%Inh” value in the assay on BRAF is given as 4%; in the assay with BRK, 0%; in the assay with BRSK1, 4%; with BRSK2, 7%; in the assay with BTK it was 0%; in the assay on BUB1, 0%. In addition, the “%Inh” value in the assay on CAMK1B is reported as 4%; in the assay with CAMK1D, 0%; in the assay with CAMK1G, 0%; with CAMK1, 3%; in the assay on CAMK2A, 0%; in the assay with CAMK2B, 0%. Further, the “%Inh” value with CAMK2D and in the assay with CAMK2G was 0% throughout.

Values taken from paper PMC5540273 (PLoS ONE, 2017).
